Experimental findings from PubChem BioAssay (NCATS) are described below.

Records with an inconclusive call do not appear. Calls of active or inactive are those of the source. Unless noted, calls come from the whole dose curve; as a rule, active = well fitted curve in the direction sought with a large enough effect; inconclusive = small, poorly fitted or top-dose-only effect, or another doubt; inactive = no such curve, though single readings can be large; an effect the other way counts as inactive or inconclusive.

Experiment [1] has as its target Glucocorticoid receptor (Homo sapiens) (UniProt P04150). The experiment in a line: GR-GFP Redistribution (AID 450;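 active = compounds whose dose series gives a full or clear partial fitted curve of increased nuclear translocation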; note: potency is the fitted concentration of half-maximal effect). The settings on record: U2OS GR-GFP nuclear translocation, laser cytometry, 2 h.
Experiment [2] shares this target. Description: GR-EFC Redistribution (AID 451; calls by dose curve; note: potency is the fitted concentration of half-maximal effect). As to conditions: CHO-K1 GR-EFC translocation, beta-gal luminescence, 2 h. Put shortly:
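CHO-K1 cells stably expressing nuclear-localized β-gal enzyme acceptor and GR fused C-terminally to the enzyme donor fragment; ligand-driven nuclear translocation restores β-gal by complementation. Compounds titrated up to 46 uM final, 2 h at 37 °C; luminescence read.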

Experiment [3] addresses Mitogen-activated protein kinase 10 (Mus musculus) (UniProt Q61831). The experiment in a line: JNK3 AlphaScreen Assay (AID 530; active = well fitted curve in either direction with a large enough effect, not every such curve was filed as active;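 note: kinase came from lysate of stimulated human HepG2 cells; signal reports phosphorylation of biotinylated GST-cJun 1-79 at Ser73 with 10 µM ATP; % is set by controls: 0 for no effect and ±100 for the full control effect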). The gist of the method: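 Biotinylated GST-cJun(1-79) served as substrate for JNK3 in HepG2 lysates stimulated with IL-1beta and TNF-alpha. ATP was 10 uM final, pH 7.6. Ser73 phosphorylation was quantified by AlphaScreen (680 nm excitation).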
(In general: Alpha assays give light when donor and acceptor beads are brought close together.)

A short description of experiment [4]: qHTS Assay for Lipid Storage Modulators (AID 1519; calls by dose curve; for activity change, negative = inhibition: % is set by controls: 0 for no effect and ±100 for the full control effect). The settings on record: Drosophila S3 cells, BODIPY lipid droplet/cell ratio, laser cytometry, cells loaded with oleic acid; for activity change, negative = inhibition: at 57.5 µM (top of the series). The gist of the method: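 Cells seeded at 5,000 per well were treated with compounds over a concentration series and loaded with oleic acid (400 uM, as added). Lipid droplet fluorescence (488 nm excitation, 500-530 nm channel) was read by laser-scanning cytometry and normalized to 20 uM Triacsin C.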
For orientation: qHTS replaces the single test concentration by a dilution series.

For experiment [5], the target named is Ubiquitin carboxyl-terminal hydrolase 1 (Homo sapiens) (UniProt O94782). Description: Inhibitors of USP1/UAF1: Pilot qHTS (AID 504865).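 Note: rhodamine fluorescence freed from ubiquitin-rhodamine substrate followed over time; top concentration of the series differs between compounds; % is set by controls: 0 for no effect and ±100 for the full control effect; nearly all actives have a fitted effect of over 35% in size.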 Put shortly:
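Enzyme-free wells gave the negative control, while test wells held 1nM USP1/UAF1 preincubated with compound for 15 min at room temperature. Ub-Rho at 150nM final started the reaction, and fluorescence at 480/540 nm was recorded kinetically.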

Experiment [6] concerns the target DNA dC->dU-editing enzyme APOBEC-3G (Homo sapiens) (UniProt Q9HC16). Description: qHTS for inhibitors of Vif-A3G interactions: Validation (AID 588379). Note: 0% is about no effect. Put shortly: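 Yellow fluorescence (Ex 488, Em 500-530) of Vif-coexpressing HeLa A3G-eYFP cells, scanned by Acumen cytometer, reports blocked A3G degradation. Cells plated at 700/well overnight at 37 deg C before compound addition, then a further overnight compound incubation at 37 deg C.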

For experiment [7], the system named is Zika virus NS2B-NS3 protease. Description: Primary screen GU AMC qHTS for Zika virus inhibitors (AID 1347154).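 For activity change, negative = inhibition: 0% = no-inhibitor control and -100% = no-enzyme control.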 Note: nearly all actives have a fitted effect of over 70% in size. Note: potency is the fitted concentration of half-maximal effect. Put shortly: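 Unlinked Zika NS2B hydrophilic domain/NS3 protease domain noncovalent complex (25 nM final) in 10 mM Tris-HCl pH 8.0, 0.01% Tween 20, with AMC peptide substrate. Fluorescence (ex 340, em 450 nm) change over 15 min, room temperature; percent inhibition fitted to 4-parameter Hill equation.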

Experiment [8] in a line: Primary qHTS for small molecule stabilizers of the endoplasmic reticulum resident proteome: Secreted ER Calcium Modulated Protein (SERCaMP) assay (AID 1508630). For activity change, negative = inhibition: % is set by controls: 0 for no effect and ±100 for the full control effect. Note: potency is the fitted concentration of half-maximal effect. The gist of the method:
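The SH-SY5Y reporter protocol was run at 3 concentrations up to 38.3 uM (primary) or 11 concentrations (follow-up): 16 h compound, 100 nM thapsigargin for 4 h, then extracellular luciferase luminescence.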

Experiment [9] has as its target 3',5'-cyclic-AMP phosphodiesterase 4B (Homo sapiens) (UniProt Q07343). Description: qHTS Assay for Inhibitors of PDE-IV (AID 607; active = well fitted activation curve with a large enough effect in the main read-out, with a control signal flat, not every such curve was filed as active; note: % of control where 0% means no effect). The gist of the method: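 HEK293 ACTOne cells with CNG channel (1000/well), endogenous PDE4; membrane potential dye, compounds up to 22.9 uM final. Fluorescence Ex 535/Em 590; RO 20-1724 (100 uM final) as reference.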
Experiment [10] addresses Cytochrome P450 3A4 (Homo sapiens) (UniProt P08684). The experiment in a line: qHTS Assay for Activators of Cytochrome P450 3A4 (AID 885). Note: nearly all actives have a fitted effect of over 65% in size. The gist of the method:
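Human CYP3A4 dealkylates Luciferin-PPXE to luciferin, which luciferase detection converts to light. Substrate was at its KM (25uM), buffer 200mM KPO4, reaction 60 min at RT.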

The target in experiment [11] is Cytochrome P450 1A2 (Homo sapiens) (UniProt P05177). The experiment in a line: p450-cyp1a2 (AID 410; calls by dose curve; note: potency is the fitted concentration of half-maximal effect). The gist of the method: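 Read-out is luminescence from luciferin produced by CYP1A2 demethylation of Luciferin-ME (100uM, at Km). Detection reagent stopped the 60 min NADPH-dependent reaction; signals were normalized to 57 uM furafylline.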
The mark [12] stands for this setting: measured here: cell count channel max response.
[13] abbreviates: measured here: lipid channel max response.

Sequence of DNA dC->dU-editing enzyme APOBEC-3G (Homo sapiens) (Q9HC16 whole entry, looked up): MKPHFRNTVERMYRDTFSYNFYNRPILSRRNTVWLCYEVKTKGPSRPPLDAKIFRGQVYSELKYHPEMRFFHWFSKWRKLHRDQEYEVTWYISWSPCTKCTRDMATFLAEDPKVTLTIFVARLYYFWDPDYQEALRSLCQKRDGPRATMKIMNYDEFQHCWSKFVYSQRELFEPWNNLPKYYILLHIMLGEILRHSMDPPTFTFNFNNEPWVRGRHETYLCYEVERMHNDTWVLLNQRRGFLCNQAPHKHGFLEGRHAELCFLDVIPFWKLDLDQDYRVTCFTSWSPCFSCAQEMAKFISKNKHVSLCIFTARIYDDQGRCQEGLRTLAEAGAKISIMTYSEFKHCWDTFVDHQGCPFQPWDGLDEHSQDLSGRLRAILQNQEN
Sequence of Ubiquitin carboxyl-terminal hydrolase 1 (Homo sapiens) (O94782 whole entry, looked up): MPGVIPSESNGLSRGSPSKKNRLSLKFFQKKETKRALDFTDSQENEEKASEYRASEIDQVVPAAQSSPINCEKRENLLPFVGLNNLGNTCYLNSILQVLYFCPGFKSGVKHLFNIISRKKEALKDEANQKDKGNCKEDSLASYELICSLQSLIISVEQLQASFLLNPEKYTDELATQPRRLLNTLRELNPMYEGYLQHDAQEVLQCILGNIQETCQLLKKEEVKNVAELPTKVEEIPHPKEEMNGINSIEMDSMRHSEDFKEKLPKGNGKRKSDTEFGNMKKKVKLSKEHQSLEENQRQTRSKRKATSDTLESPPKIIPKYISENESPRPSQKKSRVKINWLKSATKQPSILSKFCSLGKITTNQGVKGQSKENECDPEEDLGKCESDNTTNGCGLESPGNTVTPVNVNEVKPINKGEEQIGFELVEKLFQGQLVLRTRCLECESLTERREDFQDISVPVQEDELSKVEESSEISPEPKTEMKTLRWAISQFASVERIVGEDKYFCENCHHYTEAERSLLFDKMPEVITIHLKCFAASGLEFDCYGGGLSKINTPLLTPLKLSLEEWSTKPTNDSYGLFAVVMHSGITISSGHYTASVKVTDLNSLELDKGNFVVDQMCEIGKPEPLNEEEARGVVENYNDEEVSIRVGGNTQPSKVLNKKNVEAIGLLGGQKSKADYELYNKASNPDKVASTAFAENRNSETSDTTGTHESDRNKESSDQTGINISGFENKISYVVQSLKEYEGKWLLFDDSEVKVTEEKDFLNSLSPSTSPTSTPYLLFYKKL
Sequence of 3',5'-cyclic-AMP phosphodiesterase 4B (Homo sapiens) (Q07343 whole entry, looked up): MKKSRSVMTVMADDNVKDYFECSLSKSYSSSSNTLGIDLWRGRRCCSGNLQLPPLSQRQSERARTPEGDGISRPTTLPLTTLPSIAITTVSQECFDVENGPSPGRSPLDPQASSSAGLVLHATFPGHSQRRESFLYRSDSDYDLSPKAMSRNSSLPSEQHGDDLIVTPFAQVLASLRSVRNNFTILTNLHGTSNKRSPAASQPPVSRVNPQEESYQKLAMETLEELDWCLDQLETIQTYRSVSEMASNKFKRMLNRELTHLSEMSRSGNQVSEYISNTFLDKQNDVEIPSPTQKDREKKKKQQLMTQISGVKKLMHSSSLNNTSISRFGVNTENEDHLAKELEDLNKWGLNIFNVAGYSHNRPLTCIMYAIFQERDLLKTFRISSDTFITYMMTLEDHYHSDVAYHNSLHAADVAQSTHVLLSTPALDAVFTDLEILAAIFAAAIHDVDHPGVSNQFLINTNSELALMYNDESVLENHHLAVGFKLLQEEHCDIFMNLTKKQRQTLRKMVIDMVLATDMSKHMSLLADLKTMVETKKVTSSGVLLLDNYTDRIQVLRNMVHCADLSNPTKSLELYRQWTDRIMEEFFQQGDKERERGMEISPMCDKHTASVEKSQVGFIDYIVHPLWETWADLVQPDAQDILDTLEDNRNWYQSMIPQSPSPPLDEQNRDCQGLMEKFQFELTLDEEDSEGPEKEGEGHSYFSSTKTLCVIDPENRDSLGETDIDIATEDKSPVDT
Sequence of Glucocorticoid receptor (Homo sapiens) (P04150 whole entry, looked up): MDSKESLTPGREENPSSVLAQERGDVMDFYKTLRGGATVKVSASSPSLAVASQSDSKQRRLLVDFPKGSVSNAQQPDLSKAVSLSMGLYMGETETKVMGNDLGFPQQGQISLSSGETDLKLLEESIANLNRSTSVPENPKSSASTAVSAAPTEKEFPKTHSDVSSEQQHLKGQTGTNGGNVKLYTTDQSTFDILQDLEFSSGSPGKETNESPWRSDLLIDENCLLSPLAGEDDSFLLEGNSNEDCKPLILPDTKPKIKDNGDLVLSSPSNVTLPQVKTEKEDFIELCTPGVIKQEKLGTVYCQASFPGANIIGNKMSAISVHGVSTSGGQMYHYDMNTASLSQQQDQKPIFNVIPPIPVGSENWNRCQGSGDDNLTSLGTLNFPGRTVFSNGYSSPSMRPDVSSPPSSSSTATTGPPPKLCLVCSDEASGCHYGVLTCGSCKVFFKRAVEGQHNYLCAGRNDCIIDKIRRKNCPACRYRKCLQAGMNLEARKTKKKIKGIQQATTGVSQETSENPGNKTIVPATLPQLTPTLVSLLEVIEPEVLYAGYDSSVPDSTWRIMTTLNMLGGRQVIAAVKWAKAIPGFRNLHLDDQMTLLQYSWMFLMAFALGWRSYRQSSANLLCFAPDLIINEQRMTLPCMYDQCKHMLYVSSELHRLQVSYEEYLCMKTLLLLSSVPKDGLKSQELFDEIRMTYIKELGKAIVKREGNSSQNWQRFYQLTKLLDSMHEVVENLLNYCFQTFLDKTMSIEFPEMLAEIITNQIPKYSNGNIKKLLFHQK
Sequence of Cytochrome P450 1A2 (Homo sapiens) (P05177 whole entry, looked up): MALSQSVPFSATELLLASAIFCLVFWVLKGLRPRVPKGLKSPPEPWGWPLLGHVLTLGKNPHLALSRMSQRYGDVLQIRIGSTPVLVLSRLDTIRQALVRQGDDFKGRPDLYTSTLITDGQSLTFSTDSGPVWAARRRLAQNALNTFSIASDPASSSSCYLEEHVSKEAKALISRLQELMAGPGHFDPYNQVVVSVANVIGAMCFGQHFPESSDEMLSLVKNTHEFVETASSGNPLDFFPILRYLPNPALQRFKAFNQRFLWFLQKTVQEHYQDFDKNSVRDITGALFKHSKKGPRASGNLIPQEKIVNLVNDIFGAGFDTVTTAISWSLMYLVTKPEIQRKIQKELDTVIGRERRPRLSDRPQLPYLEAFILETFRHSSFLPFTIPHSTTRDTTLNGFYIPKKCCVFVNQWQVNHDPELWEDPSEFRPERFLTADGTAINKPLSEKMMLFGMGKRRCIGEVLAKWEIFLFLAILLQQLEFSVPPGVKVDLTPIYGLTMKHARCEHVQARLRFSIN
Sequence of Cytochrome P450 3A4 (Homo sapiens) (P08684 whole entry, looked up): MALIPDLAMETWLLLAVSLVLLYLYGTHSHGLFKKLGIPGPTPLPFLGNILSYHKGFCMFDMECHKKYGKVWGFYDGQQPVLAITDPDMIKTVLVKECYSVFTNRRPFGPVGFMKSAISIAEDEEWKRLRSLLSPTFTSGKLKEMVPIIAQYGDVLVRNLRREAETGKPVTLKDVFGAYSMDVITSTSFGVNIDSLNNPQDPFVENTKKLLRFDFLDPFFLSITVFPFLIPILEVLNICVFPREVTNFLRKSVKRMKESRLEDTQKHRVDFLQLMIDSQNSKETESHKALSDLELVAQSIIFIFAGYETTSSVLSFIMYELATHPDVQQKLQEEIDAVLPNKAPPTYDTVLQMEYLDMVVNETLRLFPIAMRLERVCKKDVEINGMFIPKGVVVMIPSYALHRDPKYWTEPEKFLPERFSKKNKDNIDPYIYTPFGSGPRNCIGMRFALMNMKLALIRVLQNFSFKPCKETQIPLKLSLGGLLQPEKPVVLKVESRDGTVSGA

For `C[C@](N)(COP(=O)(O)O)C(=O)O`, the Potency in [1] is > 46 µM (inactive); in experiment [2] it was > 46 µM (inactive); in experiment [8], 31.6 µM (active). Moreover, the Potency entry in experiment [3], in experiment [5], in experiment [6] and in experiment [7] was “inactive” each time. The activity change, negative = inhibition in experiment [4] is 4.7% (inactive). For the same molecule, the figures for the max response in experiment [4] (setting [12]) and in experiment [4] (setting [13]) were 16.3% and 21.4%, respectively.

Take `NC1(C(=O)O)CC(C(=O)O)C1` (configuration not stated): the Potency in experiment [1] and in experiment [2] was > 46 µM (inactive) in each case. Besides, the Potency result in [3], in experiment [9], in experiment [5], in [6], in experiment [7] and in [8] was “inactive” each time. Besides, the activity change, negative = inhibition in [4] was 5.41% (inactive). Also, the max response came out at 2.35% in experiment [4] (setting [12]) and 10.2% in experiment [4] (setting [13]).

Regarding `C[N+](C)(CCCCCC[N+](C)(C)CCCN1C(=O)c2ccccc2C1=O)CCCN1C(=O)c2ccccc2C1=O`, the Potency in experiment [1] and in experiment [2] was > 46 µM (inactive) each time. Besides, the Potency entry in experiment [3], in [5], in experiment [6], in experiment [7] and in experiment [8] was “inactive” throughout. Besides, the activity change, negative = inhibition in experiment [4] is -4.59% (inactive). Besides, the max response was -18.6% in experiment [4] (setting [12]) and -20.9% in experiment [4] (setting [13]).

In the case of `NC(=O)CCCCn1ccc(NC(N)=NCC(F)(F)F)n1`, the Potency in [1] and in experiment [2] was > 46 µM (inactive) throughout. The Potency entry in [3], in [5], in experiment [6], in [7] and in experiment [8] was “inactive” throughout. For the same molecule, the activity change, negative = inhibition in experiment [4] is 1.74% (inactive). Also, the figures for the max response in [4] (setting [12]) and in [4] (setting [13]) were 5.7% and 6.79%, respectively.

Consider `CCCCCC(=O)O[C@H](CC(=O)O)C[N+](C)(C)C`, for which the Potency in experiment [1] and in experiment [2] was > 46 µM (inactive) throughout. Besides, the activity change, negative = inhibition in experiment [4] was 1.82% (inactive). Also, the max response is 0.652% in experiment [4] (setting [12]) and 2.66% in experiment [4] (setting [13]). Further, the Potency result in [5], in experiment [6], in experiment [7] and in [8] was “inactive” in each case.

`c1ccc2oc(C3=NCCN3)cc2c1`: the Potency in [1] and in experiment [2] was > 46 µM (inactive) throughout. For the same molecule, the Potency result in [3], in experiment [5], in [6], in experiment [7] and in experiment [8] was “inactive” each time. The activity change, negative = inhibition in experiment [4] was -5.14% (inactive). The max response in experiment [4] (setting [12]) is -13.1%; in [4] (setting [13]) it was -18.7%.

Take `CC(C)C[C@H](NC(=O)N1CCCCCC1)C(=O)N[C@H](Cc1cn(C)c2ccccc12)C(=O)N[C@H](Cc1ccccn1)C(=O)O`: the Potency in [1] and in experiment [2] was > 46 µM (inactive) in each case. Moreover, the Potency result in [9], in experiment [10], in experiment [5], in experiment [6], in [7] and in experiment [8] was “inactive” throughout. Besides, the activity change, negative = inhibition in experiment [4] was -4.14% (inactive). In addition, the max response in experiment [4] (setting [12]) was found to be 14.7%; in experiment [4] (setting [13]), 9.02%.

With `N#Cc1cc2[nH]c(=O)c(=O)[nH]c2cc1[N+](=O)[O-]`, the Potency in experiment [1] and in experiment [2] was > 46 µM (inactive) throughout. The Potency result in [3], in experiment [6], in experiment [7] and in experiment [8] was “inactive” in each case. Besides, the activity change, negative = inhibition in experiment [4] is 2.55% (inactive). Moreover, the results for the max response in [4] (setting [12]) and in experiment [4] (setting [13]) were 12.9% and 17.2%, respectively.

Consider `O=C(O)c1c2ccccc2cc2ccccc12`, for which the Potency in experiment [11] is 0.2 µM (active); in [7], 26.7 µM (active). Moreover, the activity change, negative = inhibition in experiment [4] was 8.27% (inactive). The max response in [4] (setting [12]) stood at 24.6%; in experiment [4] (setting [13]), 34.2%. Besides, the Potency entry in [5], in experiment [6] and in experiment [8] was “inactive” throughout.

Turning to `O=C(O)/C=C1\CCCc2ccccc2[C@H]1O`, the Potency in experiment [1] and in experiment [2] was > 46 µM (inactive) in each case. The Potency result in [3], in experiment [5], in [6], in experiment [7] and in [8] was “inactive” each time. For the same molecule, the activity change, negative = inhibition in [4] was 4.3% (inactive). Also, the values for the max response in experiment [4] (setting [12]) and in experiment [4] (setting [13]) were 20.5% and 25.8%, respectively.

With `N[C@@](C(=O)O)(c1ccc(P(=O)(O)O)cc1)C1CC1`, the Potency in experiment [1] and in [2] was > 46 µM (inactive) throughout. Besides, the Potency result in experiment [3], in experiment [6], in experiment [7] and in [8] was “inactive” each time. Further, in experiment [4], the activity change, negative = inhibition was -7.82% (inactive). Besides, the max response in experiment [4] (setting [12]) is 3.93%; in [4] (setting [13]) it was -1.11%.

As to `Nc1nc2c(nc(Br)n2[C@@H]2O[C@H]3COP(=O)(O)O[C@H]3[C@@H]2O)c(=O)[nH]1`, the Potency in [1] and in [2] was > 46 µM (inactive) in each case. Further, the activity change, negative = inhibition in [4] is -3.52% (inactive). The max response was -4.09% in [4] (setting [12]) and -7.98% in experiment [4] (setting [13]). For the same molecule, the Potency entry in experiment [5], in experiment [6], in experiment [7] and in [8] was “inactive” each time.

Consider `CC[C@@](N)(C(=O)O)c1ccc(C(=O)O)cc1`, for which the Potency in experiment [1] and in experiment [2] was > 46 µM (inactive) each time. Further, the Potency entry in experiment [3], in [9], in experiment [5], in [6], in experiment [7] and in experiment [8] was “inactive” each time. Further, in [4], the activity change, negative = inhibition is 2.13% (inactive). The max response in [4] (setting [12]) and in experiment [4] (setting [13]) was -11.5% throughout.

As for `N[C@]1(C(=O)O)CCc2cc(P(=O)(O)O)ccc21`, the Potency in [1] and in [2] was > 46 µM (inactive) throughout. Moreover, the Potency result in [3], in experiment [9], in experiment [5], in experiment [6], in [7] and in experiment [8] was “inactive” throughout. For the same molecule, in [4], the activity change, negative = inhibition is -2.38% (inactive). The max response in experiment [4] (setting [12]) was -7.84%; in experiment [4] (setting [13]), -8.48%.

As for `CC(=O)O[C@H](CC(=O)O)C[N+](C)(C)C`, the Potency in [1] and in experiment [2] was > 46 µM (inactive) throughout. Also, the Potency entry in experiment [3], in experiment [5], in [7] and in [8] was “inactive” each time. In addition, in experiment [4], the activity change, negative = inhibition is 5.24% (inactive). The max response was 15% in experiment [4] (setting [12]) and 18.1% in experiment [4] (setting [13]).

With `NC(=O)C[C@H](NC(=O)Cc1ccc(O)cc1O)C(=O)O`, the Potency entry in experiment [11], in experiment [3], in experiment [9], in [7] and in experiment [8] was “inactive” each time. The Potency in experiment [1] and in [2] was > 46 µM (inactive) in each case. Also, in [4], the activity change, negative = inhibition is -1.96% (inactive). Moreover, the max response in [4] (setting [12]) was -23.7%; in [4] (setting [13]), -24%.
